Test results as given in PubChem BioAssay (Tox21).
Results filed as inconclusive are left out. Calls of active or inactive are those of the source. Unless noted, calls come from the whole dose curve; as a rule, active = well fitted curve in the direction sought with a large enough effect in the repeat runs; inconclusive = weak or mixed curves; inactive = no such curve, though single readings can be large; an effect the other way counts as inactive or inconclusive.

Key:
[1] = qHTS assay for small molecule agonists of the p53 signaling pathway (AID 651631; calls by dose curve; note: nearly all actives have a fitted effect of over 15% in size)
In short: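 Testing took place in human colorectal HCT-116 cells with stable p53RE-driven beta-lactamase. After 16 h of compound exposure at 37 °C, a FRET substrate was added and fluorescence recorded 2 h later.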

[2] = qHTS assay for small molecules that induce genotoxicity in human embryonic kidney cells expressing luciferase-tagged ATAD5 (AID 651632); note: nearly all actives have a fitted effect of over 15% in size
In short: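 Reporter cells (HEK293T) express luciferase-tagged ATAD5, a protein that accumulates after DNA damage. Treat 16 hr at 37C/5% CO2, add Amplite, wait 30 min at RT, and read luminescence.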

[3] = qHTS assay for small molecule agonists of the p53 signaling pathway - cell viability (AID 651633; calls by dose curve; note: series mostly up to about 83 µM; nearly all actives have a fitted effect of over 30% in size)
In short: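 p53RE-bla cells were treated with compound for 16 hours at 37 C. Cytotoxicity was then measured as CellTiter-Glo luminescence after 30 min at room temperature.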

[4] = qHTS assay for small molecules that induce genotoxicity in human embryonic kidney cells expressing luciferase-tagged ATAD5 - cell viability (AID 651634; calls by dose curve; note: nearly all actives have a fitted effect of over 25% in size)
In short: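 Seeding of 2,000 HEK293T ATAD5-luciferase cells per well preceded pin-tool compound transfer. Plates sat 15.5 hr at 37C under 5% CO2, then fluorescence was read after 30 min with CellTiter-Fluor.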

[5] = qHTS assay for small molecule disruptors of the mitochondrial membrane potential - cell viability (AID 720634; calls by dose curve;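 note: human HepG2 liver cancer cells; series mostly up to about 83 µM; nearly all actives have a fitted effect of over 20% in size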)
In short: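 Measuring cytotoxicity alongside mitochondrial potential, the screen quantified ATP by luminescence in HepG2 cells after 1 hr compound incubation and a 30 min room-temperature CellTiter-Glo step.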

[6] = qHTS assay for small molecule disruptors of the mitochondrial membrane potential (AID 720635)
In short: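 HepG2 cells exposed to compound 1 hr at 37C, then Mito-MPS dye 30 min. Ratio read of aggregate (540/590 nm) versus monomer (490/535 nm) fluorescence.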

[7] = qHTS assay to test for compound auto fluorescence at 590 nm (red) in HepG2 cells (AID 720674)
In short: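 HepG2 cells, 2,000 per well in MEM with 10% FBS, attached overnight at 37 C, then got 23 nL compound or DMSO. After 1 hr at 37 C, 5% CO2, red fluorescence was read at 540/590 nm against Rose Bengal sodium as reference.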

[8] = qHTS assay to test for compound auto fluorescence at 535 nm (green) in HepG2 cells (AID 720675)
[9] = qHTS assay to test for compound auto fluorescence at 460 nm (blue) in HEK293 cells (AID 720678)
In short: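 Blue read-out at excitation 405 nm and emission 460 nm follows overnight compound exposure of HEK293 cells at 37C in 5% CO2. Activity is given as auto fluorescence equivalency to triamterene.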

[10] = qHTS assay to test for compound auto fluorescence at 590 nm (red) in HEK293 cells (AID 720679)
In short: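 Red channel, Ex/Em 540/590nm; signal expressed as equivalency to Rose Bengal sodium. HEK293, 2,000 cells/well, 10% dialyzed FBS; 23 nL compound pinned after 4-5 hr attachment; overnight 37C/5% CO2 before reading.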

[11] = qHTS assay to test for compound auto fluorescence at 535 nm (green) in HEK293 cells (AID 720680)
[12] = qHTS assay to test for compound auto fluorescence at 460 nm (blue) in HEK293 cell free culture (AID 720681)
In short: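 Compounds were added to cell-free DMEM with 10% FBS and fluorescence read directly. The blue channel used 405 nm excitation and 460 nm emission, with triamterene as the reference fluorophore.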

[13] = qHTS assay to test for compound auto fluorescence at 535 nm (green) in HEK293 cell free culture (AID 720682)
In short: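 DMEM + 10% FBS, cell-free; cpd or DMSO pinned in; Ex485/Em535 read; output as fluorescein-equivalent signal.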

[14] = qHTS assay to test for compound auto fluorescence at 590 nm (red) in HEK293 cell free culture (AID 720683)
In short: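 Cell-free wells of DMEM with 10% FBS received compound, and intrinsic fluorescence was read at excitation/emission 540/590 nm. Values expressed as equivalence to Rose Bengal sodium.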

[15] = qHTS assay to test for compound auto fluorescence at 590 nm (red) in HepG2 cell free culture (AID 720684)
In short: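 Compound was pinned into wells holding MEM with 10% FBS and no cells, and red fluorescence was read at Ex/Em 540/590 nm. Signal is expressed as auto fluorescence equivalency relative to Rose Bengal sodium.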

[16] = qHTS assay to test for compound auto fluorescence at 460 nm (blue) in HepG2 cell free culture (AID 720685)
In short: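 Compound (23 nL) or DMSO pinned into cell-free MEM with 10% FBS; blue fluorescence read at 405/460 nm excitation/emission, expressed as auto-fluorescence equivalency to triamterene.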

[17] = qHTS assay to test for compound auto fluorescence at 535 nm (green) in HepG2 cell free culture (AID 720686)
[18] = qHTS assay to test for compound auto fluorescence at 460 nm (blue) in HepG2 cells (AID 720687)
In short: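 HepG2 cells in MEM with 10% FBS, attached overnight at 37 C, were exposed to compound or DMSO for 1 hr at 37 C, 5% CO2. Blue fluorescence was read at 405/460 nm, with triamterene as reference fluorophore.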

[19] = biological target: Glucocorticoid receptor (Homo sapiens) (UniProt P04150); assay: qHTS assay to identify small molecule agonists of the glucocorticoid receptor (GR) signaling pathway (AID 720691; active = well fitted activation curve with a large enough effect in the signal ratio in the repeat runs, not every such curve was filed as active; the % refers to the signal ratio)
In short: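 Reporter read-out: fluorescence intensity following 2 h room-temperature LiveBLAzer B/G FRET substrate loading. Prior step: GR-bla HeLa cells held 4 h, then treated 18 h at 37 C.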

[20] = biological target: Glucocorticoid receptor (Homo sapiens) (UniProt P04150); assay: qHTS assay to identify small molecule antagonists of the glucocorticoid receptor (GR) signaling pathway (AID 720692; active = well fitted inhibition curve with a large enough effect in the signal ratio in the repeat runs, not every such curve was filed as active; the % refers to the signal ratio)
In short: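 Dexamethasone (5 nM final) stimulated a stably integrated GRE-beta-lactamase reporter in HeLa cells during 18 h co-incubation with compounds; signal was quantified as fluorescence intensity of B/G FRET substrate after 2 h.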
% is set by controls: 0 for no effect and ±100 for the full control effect.

Glucocorticoid receptor (Homo sapiens), sequence (P04150 whole entry, looked up): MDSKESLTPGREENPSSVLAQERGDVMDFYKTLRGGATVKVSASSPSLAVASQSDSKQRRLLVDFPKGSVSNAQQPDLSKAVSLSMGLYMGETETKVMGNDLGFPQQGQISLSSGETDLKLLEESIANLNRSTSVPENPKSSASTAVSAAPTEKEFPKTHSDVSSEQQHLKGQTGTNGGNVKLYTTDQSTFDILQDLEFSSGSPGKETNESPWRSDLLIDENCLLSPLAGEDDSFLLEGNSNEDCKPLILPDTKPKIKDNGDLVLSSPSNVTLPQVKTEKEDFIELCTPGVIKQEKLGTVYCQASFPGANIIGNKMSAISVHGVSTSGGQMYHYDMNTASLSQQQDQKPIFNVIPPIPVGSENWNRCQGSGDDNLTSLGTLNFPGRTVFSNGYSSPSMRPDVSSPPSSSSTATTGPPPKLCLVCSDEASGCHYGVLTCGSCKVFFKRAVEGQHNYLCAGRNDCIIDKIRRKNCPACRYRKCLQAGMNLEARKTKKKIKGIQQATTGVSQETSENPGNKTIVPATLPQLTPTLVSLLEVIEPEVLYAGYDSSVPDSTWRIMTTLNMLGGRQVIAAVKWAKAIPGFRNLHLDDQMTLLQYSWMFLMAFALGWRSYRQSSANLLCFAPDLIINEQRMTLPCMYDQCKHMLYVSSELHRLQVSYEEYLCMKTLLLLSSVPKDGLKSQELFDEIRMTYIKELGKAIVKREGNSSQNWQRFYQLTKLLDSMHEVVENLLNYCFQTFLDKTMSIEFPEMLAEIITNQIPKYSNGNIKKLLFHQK

CNCc1ccccc1
inactive: outcome [1] | outcome [2] | outcome [3] | Potency [4] | outcome [5] | Potency [6] | outcome [7] | outcome [8] | outcome [9] | outcome [10] | outcome [11] | outcome [12] | outcome [13] | outcome [14] | outcome [15] | outcome [16] | outcome [17] | outcome [18]

CN[C@@H]1[C@H](O)[C@H](NC)[C@H]2O[C@@]3(O)C(=O)C[C@@H](C)O[C@H]3O[C@@H]2[C@H]1O
inactive: outcome [1] | outcome [2] | outcome [3] | Potency [4] | outcome [5] | Potency [6] | fluorescence, relative to Rose Bengal [7] -0.0467% [at 18.6 µM] | fluorescence, % of triamterene [9] -0.0174% [at 18.6 µM] | fluorescence, % of fluorescent control [10] 0.0398% [at 18.6 µM] | fluorescence, % of fluorescein [11] 0.0714% [at 18.6 µM] | fluorescence, % of fluorescent control [12] 0.0087% [at 18.6 µM] | activity change [13] 0.0093% [at 18.6 µM] | fluorescence, % of fluorescent control [14] 0.386% [at 18.6 µM] | fluorescence, % of Rose Bengal [15] 0.555% [at 18.6 µM] | fluorescence, % of fluorescent control [16] 0.0605% [at 18.6 µM] | fluorescence, % of fluorescein control [17] 0.0131% [at 18.6 µM] | fluorescence, % of fluorescent control [18] 0.0309% [at 18.6 µM] | Potency [19] | outcome [20]

CC1CCC(C(C)(C)S)C(=O)C1 (configuration not stated)
inactive: outcome [1] | outcome [2] | outcome [3] | Potency [4] | outcome [5] | Potency [6] | outcome [7] | outcome [9] | outcome [10] | outcome [11] | outcome [12] | outcome [13] | outcome [14] | outcome [15] | outcome [16] | outcome [18]

CC(C)c1ccccc1O
inactive: outcome [1] | outcome [2] | outcome [3] | Potency [4] | outcome [5] | outcome [7] | outcome [8] | outcome [9] | outcome [10] | outcome [11] | outcome [12] | outcome [13] | outcome [14] | outcome [15] | outcome [16] | outcome [17] | outcome [18] | Potency [19] | outcome [20]

Nc1c(NC/C=C\COc2cc(CN3CCCCC3)ccn2)c(=O)c1=O
inactive: outcome [1] | outcome [2] | outcome [3] | Potency [4] | outcome [5] | Potency [6] | outcome [7] | outcome [8] | outcome [10] | outcome [11] | outcome [12] | outcome [13] | outcome [14] | outcome [15] | outcome [16] | outcome [17] | outcome [18] | Potency [19] | outcome [20]

CCCCCC1CCCC(=O)O1 (configuration not stated)
inactive: outcome [1] | outcome [2] | outcome [3] | Potency [4] | outcome [5] | Potency [6] | outcome [7] | outcome [8] | outcome [9] | outcome [11] | outcome [12] | outcome [13] | outcome [14] | outcome [15] | outcome [16] | outcome [17] | outcome [18] | Potency [19] | outcome [20]

OCCCCCCCl
inactive: outcome [1] | outcome [2] | outcome [3] | Potency [4] | outcome [5] | Potency [6] | outcome [7] | outcome [8] | outcome [9] | outcome [10] | outcome [11] | outcome [12] | outcome [13] | outcome [14] | outcome [15] | outcome [16] | outcome [17] | outcome [18] | Potency [19] | outcome [20]

CCOC(=O)CCc1ccccc1
inactive: outcome [1] | outcome [2] | outcome [3] | Potency [4] | outcome [5] | Potency [6] | outcome [7] | outcome [8] | outcome [9] | outcome [10] | outcome [11] | outcome [12] | outcome [13] | outcome [14] | outcome [15] | outcome [17] | outcome [18]

Cc1ccc(S(=O)(=O)NC(=O)NC2CCCCCCC2)cc1
inactive: outcome [1] | outcome [2] | outcome [3] | Potency [4] | outcome [5] | Potency [6] | outcome [7] | outcome [9] | outcome [10] | outcome [11] | outcome [12] | outcome [13] | outcome [14] | outcome [15] | outcome [17] | outcome [18] | Potency [19]

CCNC(=O)NCCCOc1cccc(CN2CCCCC2)c1
inactive: outcome [1] | outcome [2] | outcome [3] | Potency [4] | outcome [5] | outcome [7] | outcome [8] | outcome [9] | outcome [10] | outcome [11] | outcome [12] | outcome [13] | outcome [14] | outcome [15] | outcome [16] | outcome [17] | outcome [18] | Potency [19]

Nc1ccc(S(=O)(=O)NC(=O)c2ccccc2)cc1
inactive: outcome [1] | outcome [2] | outcome [3] | Potency [4] | outcome [5] | Potency [6] | fluorescence, relative to Rose Bengal [7] 0.536% [at 18.6 µM] | fluorescence, % of fluorescein control [8] -0.394% [at 18.6 µM] | fluorescence, % of triamterene [9] -0.236% [at 18.6 µM] | fluorescence, % of fluorescent control [10] -0.801% [at 18.6 µM] | fluorescence, % of fluorescein [11] -0.0049% [at 18.6 µM] | fluorescence, % of fluorescent control [12] -0.0169% [at 18.6 µM] | activity change [13] 0.0575% [at 18.6 µM] | fluorescence, % of fluorescent control [14] -0.201% [at 18.6 µM] | fluorescence, % of Rose Bengal [15] -0.0804% [at 18.6 µM] | fluorescence, % of fluorescent control [16] -0.0907% [at 18.6 µM] | fluorescence, % of fluorescein control [17] -0.0092% [at 18.6 µM] | fluorescence, % of fluorescent control [18] -0.0228% [at 18.6 µM] | Potency [19] | outcome [20]
